This test addresses cAMP-dependent protein kinase catalytic subunit alpha (Homo sapiens) (UniProt P17612). The test can be described thus: Protein Kinase A (PKA-HiBiT) enzymatic inhibition screen - Functional assay. Put shortly:
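PKA-N-HiBiT enzyme (10 nM final) with 87.5 uM ATP preincubated 30 min at room temperature with compounds. Kemptide substrate then added for 3 h; residual ATP read by Kinase-Glo Plus luminescence, H-89 as positive control.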

The structures appear in SMILES notation. Inconclusive results are not listed. Where a call stands in place of a potency, no number is given. A number with no mark means an inactive call. Calls of active or inactive are those of the source. Calls follow the shape of the full dose curve.

Consider `Nc1ncccc1-c1nc2ccc(-c3ccccc3)nc2n1-c1ccc(C2(N)CCC2)cc1`, for which the Potency result is “inactive”.

Turning to `COc1cc(NC(=O)c2cccc(-n3cc(NC(=O)Nc4cccc(C)c4)cn3)c2)cc(OC)c1OC`, the Potency entry was “inactive”.

Consider `O=C(Nc1cc(C(F)(F)F)ccc1N1CCCCC1)c1ccncc1`, for which the Potency result was “inactive”.

As to `C=CC(=O)N1CCC[C@@H](n2nc(-c3cccc(C(=O)Nc4ccc(C(C)C)c(C)c4)c3)c3c(N)ncnc32)C1`, the Potency result was “inactive”.

As to `O=C(c1cccc(Cl)c1F)N1CCN(Cc2cccc(Nc3nccs3)n2)CC1`, the Potency entry was “inactive”.

Turning to `Cc1cc(-c2cc(O)ccc2Cl)cc2nnc(Nc3ccc(OCCN4CCCC4)cc3)nc12`, the Potency result is “inactive”.

Regarding `S=C(NCc1ccc2c(c1)OCO2)N1CCN(c2ncnc3c2oc2ccccc23)CC1`, the Potency result was “inactive”.

For the compound `COc1cc2c(N3CCN(C(=O)Nc4ccc(OC(C)C)cc4)CC3)ncnc2cc1OCCCN1CCCCC1`, the Potency result was “inactive”.

With `Cc1cc(Nc2ncc3c(n2)N(C)C(=O)N(c2cc(NC(=O)c4cccc(C(F)(F)F)c4)ccc2C)C3)n(C)n1`, the Potency entry was “inactive”.

For the compound `CN1CCN(C2CCC(n3cc(-c4ccc(Oc5ccccc5)cc4)c4c(N)ncnc43)CC2)CC1` (stereo not given), the Potency entry is “inactive”.

As for `COc1ccc(S(=O)(=O)N(C(C)=O)c2ccccc2/C=C/c2cc[n+]([O-])cc2)cc1`, the Potency result was “inactive”.

In the case of `Cc1ccccc1-n1c([C@H](C)Nc2nc(N)nc3nc[nH]c23)nc2cccc(C)c2c1=O`, the Potency result was “inactive”.

Regarding `Cc1cc(C)c(/C=C2\C(=O)Nc3ccccc32)[nH]1`, the Potency entry was “inactive”.

For `C=CC(=O)N1CCC(Oc2cc3c(Nc4ccc(Cl)c(Cl)c4F)ncnc3cc2OC)CC1`, the Potency result was “inactive”.

For `COc1ccc(-n2c(C)c([N+](=O)[O-])c3ccc(O)cc32)cc1`, the Potency entry is “inactive”.

As for `CN1CCN(Cc2ccc(-c3cnc4[nH]cc(-c5ccc6[nH]ccc6c5)c4c3)cc2)CC1`, the Potency entry was “inactive”.

For the compound `Cc1ccc(-n2nc(C(C)(C)C)cc2NC(=O)NCc2cc(F)ccc2Oc2ccc3c(cnn3CCO)c2)cc1`, the Potency entry was “inactive”.

Take `C[C@@H](NC(=O)c1ncnc(N)c1Cl)c1ncc(C(=O)Nc2cc(C(F)(F)F)c(Cl)cn2)s1`: the Potency entry is “inactive”.

With `COc1cc(N2CCOCC2)ccc1Nc1ncc(Cl)c(Nc2ccccc2NS(C)(=O)=O)n1`, the Potency result was “inactive”.

Regarding `COC(=O)Nc1ccc(-c2nc(N3CCOCC3)c3cnn(C4CCN(C(=O)OC)CC4)c3n2)cc1`, the Potency result was “inactive”.

On to `Cc1ccc(C(=O)Nc2ccc(Oc3cc4cnn(C)c4cc3-c3cn[nH]c3)c(F)c2)c(=O)n1-c1ccc(F)cc1`, for which the Potency entry was “inactive”.

For the compound `Cc1cc(Nc2ncc3cc(-c4c(Cl)cccc4Cl)c(=O)n(C)c3n2)ccc1F`, the Potency result was “inactive”.

For the compound `Cn1sc(=O)n(Cc2ccccc2)c1=O`, the Potency entry is “inactive”.

As for `N#Cc1cccc(-c2c[nH]c3ncnc(N4CCOCC4)c23)c1`, the Potency entry was “inactive”.

In the case of `Nc1ncnc2c1c(-c1cnc3[nH]ccc3c1)nn2C1CCCC1`, the Potency entry is “inactive”.

For the compound `CC(C)CCN1c2nc(Nc3cc(F)c(O)c(F)c3)ncc2N(C)C(=O)C1C` (stereo not given), the Potency result is “inactive”.

`CN1CCN(CCOc2cc(OC3CCOCC3)c3c(Nc4c(Cl)ccc5c4OCO5)ncnc3c2)CC1`: the Potency result was “inactive”.

With `Cc1sc2c(c1C)C(c1ccc(Cl)cc1)=N[C@@H](CC(=O)Nc1ccc(OCCOCCOCCOCCNc3cccc4c3C(=O)N(C3CCC(=O)NC3=O)C4=O)cc1)c1nnc(C)n1-2` (stereo not given in full), the Potency entry was “inactive”.

`Cc1cc(F)ccc1-c1nc(NCCN=C(N)NC#N)nc2c1ccc(=O)n2-c1c(F)cccc1F`: the Potency result is “inactive”.

Regarding `CO[C@H]1/C=C/O[C@@]2(C)Oc3c(C)c(O)c4c(O)c(c(/C=N\N5CCN(C6CCCC6)CC5)c(O)c4c3C2=O)NC(=O)/C(C)=C\C=C\[C@H](C)[C@H](O)[C@@H](C)[C@@H](O)[C@@H](C)[C@H](OC(C)=O)[C@@H]1C`, the Potency entry is “inactive”.

Regarding `Cc1cccc(/C=N/Nc2cc(N3CCOCC3)nc(OCCc3ccccn3)n2)c1`, the Potency result is “inactive”.

Take `c1ccc2c(-c3cnn4cc(-c5ccc(N6CCNCC6)cc5)cnc34)ccnc2c1`: the activity change, negative = inhibition was 8.42% [at 6.37 µM].

For `COc1cc2c(Oc3ccc4[nH]c(C)cc4c3F)ncnc2cc1OCCCN1CCCC1`, the Potency entry was “inactive”.

Consider `COc1ccccc1-c1c[nH]c2ncc(-c3cncc(C(=O)N(C)C)c3)cc12`, for which the Potency entry was “inactive”.

On to `COc1cc(N2CCC(O)CC2)ccc1Nc1nc(Nc2ccccc2S(=O)(=O)C(C)C)c2[nH]cnc2n1`, for which the Potency result is “inactive”.

The values are drawn from PubChem BioAssay AID1963321 (National Center for Advancing Translational Sciences (NCATS), 2024).
